Our source for the growth values is PubChem BioAssay (NCI).

Holding throughout (experiment): NCI-60 one-dose screen, 48 h (100 = growth as untreated, 0 = no growth, -100 = all killed)
The test system of one test is SK-MEL-2 melanoma. As to conditions: 10 µM unless noted.
The next test has as its system EKVX NSCLC. Particulars: 10 µM unless noted.
The test system of another test is SN12C renal. As to conditions: 10 µM unless noted.
The test system of the next test is UO-31 renal. Particulars: 10 µM unless noted.
The next test concerns TK-10 renal. Particulars: 10 µM unless noted.
The subject of another test is ACHN renal. As to conditions: 10 µM unless noted.
Another test deals with CAKI-1 renal. Particulars: 10 µM unless noted.
A further test relates to A498 renal. Particulars: 10 µM unless noted.
For another test, the system named is CCRF-CEM leukemia. Particulars: 10 µM unless noted.
The next test concerns MOLT-4 leukemia. Particulars: 10 µM unless noted.
In a further test the test system is RPMI-8226 leukemia. As to conditions: 10 µM.
A further test concerns OVCAR-8 ovarian. Particulars: 10 µM unless noted.
A further test concerns OVCAR-5 ovarian. As to conditions: 10 µM unless noted.
The test system of a further test is OVCAR-4 ovarian. Particulars: 10 µM unless noted.
The test system of a further test is SK-OV-3 ovarian. As to conditions: 10 µM.
A further test concerns IGROV1 ovarian. Particulars: 10 µM unless noted.
In another test the test system is OVCAR-3 ovarian. Particulars: 10 µM unless noted.
The test system of the next test is HS 578T breast. Particulars: 10 µM unless noted.
Another test has as its system NCI/ADR-RES ovarian. Particulars: 10 µM unless noted.
A further test deals with SR leukemia. As to conditions: 10 µM unless noted.

About 83,000 compounds went through this panel and 20% of them were active in at least one assay; those are over-represented in the sample as a whole.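 The test compound was applied at a single concentration to cells in 96-well plates for 48 hours, and percent growth was recorded.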 Values without a mark were called inactive. Calls of active or inactive are those of the source. The calls were made as follows: active = growth percent below 10; inactive = the rest.

Take `CN1CCC(OC2c3ccccc3CCc3ccccc32)CC1`: the growth in the test on SK-MEL-2 melanoma was 113%; with EKVX NSCLC, 84.9%; in the test on SN12C renal, 93.9%; with UO-31 renal, 73.4%; in the test with TK-10 renal, 89%; in the test on ACHN renal it was 97.5%. For the same molecule, the growth with CAKI-1 renal was 75.4%; in the test with A498 renal, 77.9%; in the test on CCRF-CEM leukemia, 94.1%; in the test on MOLT-4 leukemia, 99.5%; in the test with RPMI-8226 leukemia it was 88%; in the test with OVCAR-8 ovarian, 97.6%. The growth was 95.3% with OVCAR-5 ovarian; 94.4% in the test with OVCAR-4 ovarian; 96% in the test on SK-OV-3 ovarian; 109% in the test with IGROV1 ovarian; 106% with OVCAR-3 ovarian; 87.4% in the test with HS 578T breast. For the same molecule, the growth with NCI/ADR-RES ovarian was 96.5%.

Take `CC1=C(C/C=C(\C)CCC[C@H](C)CCC[C@H](C)CCCC(C)C)C(=O)c2ccccc2C1=O`: the growth in the test on SK-MEL-2 melanoma is 114%; in the test on EKVX NSCLC, 114%; with SN12C renal, 99.7%; in the test on UO-31 renal it was 71.7%; in the test with TK-10 renal it was 95.6%; in the test on ACHN renal it was 104%. In addition, the growth with CAKI-1 renal was 103%; with A498 renal, 101%; in the test on CCRF-CEM leukemia it was 102%; in the test on SR leukemia, 94.9%; with RPMI-8226 leukemia it was 106%; in the test with OVCAR-8 ovarian, 100%. The growth was 105% in the test with OVCAR-5 ovarian; 103% with SK-OV-3 ovarian; 111% in the test on IGROV1 ovarian; 119% with OVCAR-3 ovarian; 105% in the test with HS 578T breast; 111% with NCI/ADR-RES ovarian.

As to `Nc1cccc2c(=S)c3ccccc3[nH]c12`, the growth is 87.5% in the test on SK-MEL-2 melanoma; 93.6% in the test on EKVX NSCLC; 90.6% in the test with SN12C renal; 56.4% with UO-31 renal; 192% in the test with TK-10 renal; 92.7% in the test on ACHN renal. Moreover, the growth in the test on CAKI-1 renal was 77.1%; in the test with A498 renal, 64.5%; in the test with CCRF-CEM leukemia, 100%; in the test with MOLT-4 leukemia, 104%; in the test on SR leukemia, 111%; with OVCAR-8 ovarian, 93.7%. In addition, the growth with OVCAR-5 ovarian was 92.9%; with OVCAR-4 ovarian it was 83%; with IGROV1 ovarian it was 86.9%; with OVCAR-3 ovarian, 91%; in the test with HS 578T breast it was 94.3%; in the test on NCI/ADR-RES ovarian, 101%.

Regarding `NC1=NC(c2ccccc2OS(=O)(=O)c2ccc(Br)cc2)n2c(nc3ccccc32)N1` (centres undefined), the growth with SK-MEL-2 melanoma is 101%; with EKVX NSCLC, 99.1%; with SN12C renal it was 87.7%; in the test with UO-31 renal, 73.5%; in the test on TK-10 renal, 99%; in the test on ACHN renal, 94.5%. Further, the growth in the test on CAKI-1 renal is 104%; with A498 renal it was 101%; in the test with MOLT-4 leukemia it was 79.3%; in the test with RPMI-8226 leukemia, 69.8%; with OVCAR-8 ovarian, 88.3%; with OVCAR-5 ovarian it was 99%. The growth in the test with OVCAR-4 ovarian was 110%; in the test with SK-OV-3 ovarian, 105%; in the test on IGROV1 ovarian it was 81.8%; in the test on OVCAR-3 ovarian, 94.6%; in the test on HS 578T breast, 101%.

For `COc1cc(/C=C2\C(=O)N(c3c(Cl)cccc3Cl)c3ccccc32)cc(OC)c1O`, the growth in the test with SK-MEL-2 melanoma is 36%; in the test with EKVX NSCLC it was 79.8%; in the test with SN12C renal, 50%; in the test with UO-31 renal, 31.7%; with TK-10 renal it was 48.2%; in the test on ACHN renal it was 40.5%. The growth in the test on CAKI-1 renal is 7.23% (active); in the test on A498 renal it was 102%; in the test on CCRF-CEM leukemia, 17.6%; in the test with MOLT-4 leukemia, 0.985% (active); in the test with RPMI-8226 leukemia, 12.5%; in the test with OVCAR-8 ovarian, 33.1%. For the same molecule, the growth in the test with OVCAR-5 ovarian was 89.8%; with OVCAR-4 ovarian, 53.6%; in the test with SK-OV-3 ovarian it was 53.7%; with IGROV1 ovarian it was 6.56% (active); in the test with OVCAR-3 ovarian, 46%; in the test with HS 578T breast it was 39.8%. Also, the growth in the test with NCI/ADR-RES ovarian is 38.7%.

In the case of `CN1CCc2cccc3c2C1Cc1ccc(O)c(O)c1-3` (centres undefined), the growth in the test with SK-MEL-2 melanoma was 117%; in the test with EKVX NSCLC, 75.4%; in the test with SN12C renal, 88.4%; in the test with UO-31 renal, 64.2%; with TK-10 renal, 129%; with ACHN renal it was 73%. Also, the growth in the test on CAKI-1 renal was 63.4%; in the test with A498 renal it was 103%; in the test with CCRF-CEM leukemia, 37.9%; in the test on OVCAR-8 ovarian it was 89%; in the test with OVCAR-5 ovarian, 88.3%; in the test on SK-OV-3 ovarian, 102%. The growth in the test with IGROV1 ovarian is 76.2%; in the test on OVCAR-3 ovarian it was 28%; with HS 578T breast it was 99.1%; in the test on NCI/ADR-RES ovarian, 81%.

Take `O=C1c2cc(S(=O)(=O)O)ccc2C(=O)c2c1cccc2[N+](=O)[O-]`: the growth with SK-MEL-2 melanoma was 108%; with EKVX NSCLC, 120%; in the test with SN12C renal it was 103%; with UO-31 renal it was 85.3%; in the test with TK-10 renal, 116%; in the test with ACHN renal it was 111%. Further, the growth in the test with CAKI-1 renal was 102%; in the test with A498 renal, 103%; in the test with CCRF-CEM leukemia, 97.8%; in the test on MOLT-4 leukemia, 100%; with SR leukemia, 98.2%; in the test with OVCAR-8 ovarian, 95.6%. Besides, the growth was 110% with OVCAR-5 ovarian; 115% with OVCAR-4 ovarian; 106% with SK-OV-3 ovarian; 120% with IGROV1 ovarian; 114% in the test with OVCAR-3 ovarian; 106% in the test on HS 578T breast. Besides, the growth in the test on NCI/ADR-RES ovarian is 111%.

As for `Clc1ccc(Nc2nc(Nc3ccccc3)nc(Nc3ccc(-c4cc(-c5ccc(Cl)cc5)on4)cc3)n2)cc1`, the growth was 64.2% in the test on SK-MEL-2 melanoma; 69.5% in the test on EKVX NSCLC; 64% in the test with SN12C renal; 41.7% with UO-31 renal; 52.8% with TK-10 renal; 47.1% with ACHN renal. Besides, the growth with CAKI-1 renal is 48.2%; with A498 renal it was 43.9%; in the test on MOLT-4 leukemia it was 52.2%; with SR leukemia, 51.5%; in the test with RPMI-8226 leukemia, 50.8%; in the test on OVCAR-8 ovarian it was 39.4%. Besides, the growth was 64.6% with OVCAR-4 ovarian; 91.2% in the test with SK-OV-3 ovarian; 34.7% in the test on IGROV1 ovarian; 71.6% in the test with OVCAR-3 ovarian; 11.7% in the test with HS 578T breast; 51.4% in the test with NCI/ADR-RES ovarian.
